# Test results taken from ChEMBL document CHEMBL4513216, “Probing the Open Global Health Chemical Diversity Library for Multistage-Active Starting Points for Next-Generation Antimalarials” (ACS Infect Dis, 2020).
# Out of some 69,000 compounds screened, about 8,600 (12%) showed an effect of 50% or more. The sample as a whole holds a higher share of strong results than the screen did.
# Tested on: Plasmodium berghei
# Assay: Screen against P. berghei liver stage (PbLuc), transformed with Luciferase, at 10uM
# Assay type: functional, HepG2
# Settings: tested at 10 uM
row,Compound,INHIBITION [%]
1,O=C(CCCN1CCCCC1)NC(C(=O)O)c1ccc(Cl)cc1 (configuration not stated),6.11
2,Cc1noc(C)c1CN1C[C@H]2CN(Cc3cccc(F)c3)C[C@H]2C1,41.2
3,COc1ccc(CN2C[C@H]3CN(c4ccsc4)C(=O)[C@H]3C2)cc1,50
4,Cc1nc(CN2CCCC(CCc3ccccc3C(F)(F)F)C2)co1 (configuration not stated),74.5
5,CCc1ccc(CN2CCN(c3cccc(OC)c3)C(=O)C2)nc1,-8.99
6,Cc1noc(C)c1-c1cncc(C2CCCN2Cc2ncc[nH]2)n1 (configuration not stated),47.2
7,Cn1cc(CN2C[C@@H]3COC[C@]3(CNC(=O)c3ccccc3)C2)cn1,30.3
8,CCOc1cc(NC(=O)N(C)Cc2ncnn2C)ccc1C,50.1
9,c1cc(-c2cnc(C3CCNCC3)cn2)n[nH]1,38.7
10,CC/C=C(/C)C(=O)N1CCN(C2=NCC(C)S2)CC1 (configuration not stated),30.3
11,CCn1cc(NC(=O)NCCN2CCc3ccccc3C2)cn1,17.5
12,O=C(C1CCCO1)N1CCC2(CC1)COCCN(Cc1cccnc1)C2 (configuration not stated),12.2
13,O=C(c1cccnc1O)N1CCN(Cc2ccccc2F)CC1,54.1
14,Nc1nc(C2CCN(C(=O)c3cscn3)CC2)cs1,34.7
15,Cc1cc(CN2CCCC(CNC(=O)Cn3cccn3)C2)oc1C (configuration not stated),57.6
16,Cc1cc(F)ccc1N1CCC(N2C[C@@H](CN(C)C)[C@@H](CO)C2)CC1,38
17,CCn1nc2c(cc1=O)CN(Cc1nc(C)c3ccccc3n1)CC2,-3.72
18,Cc1nnc(CN2CCCC2c2c(C)nn(C)c2Cl)o1 (configuration not stated),16.9
19,Cc1nc(CN2CCOC(Cn3cncn3)C2)nc2ccccc12 (configuration not stated),21.1
20,COc1ncc(-c2c(C#N)c(N)nc3c2CCc2[nH]ccc2-3)cn1,39.05
21,Cn1ccc(C(=O)N2CCCC(Cc3cnc4ccccc4c3)C2)n1 (configuration not stated),-0.371
22,CCc1c(C)nc2ccccc2c1N1CCC(C(=O)NC)CC1,52.2
23,Cc1ccccc1CN(CCN(C)C)Cc1ncc[nH]1,3.96
24,CCC(NC(=O)NCc1cccc(N(C)C)n1)c1cccs1 (configuration not stated),-6.46
25,CNC(=O)C1CCN(Cc2nc(-c3ccc(SC)cc3)oc2C)C1 (configuration not stated),-2.5
26,COc1ccc(C2CCCN2Cc2ccc(S(=O)(=O)N(C)C)o2)cc1 (configuration not stated),37.4

row,Compound,INHIBITION [%]
1,CC1CC2(CCN(C(=O)c3csnn3)CC2)c2ccccc21 (configuration not stated),15.9
2,CCNC(=O)C1(Cc2cc(-c3ccccc3)no2)CCCN(C(C)C)C1 (configuration not stated),4.41
3,Cc1ccc(-c2noc(C(C)NS(C)(=O)=O)n2)cc1 (configuration not stated),1.8
4,Cc1nn(CCO)c(C)c1CNC1CCOc2ccccc21 (configuration not stated),13
5,O=C(C[C@@H]1COC[C@H]2CN(CC3CCOCC3)C[C@@H]12)N1CCCCO1,76.4
6,COCc1cccc(CNCc2c(C)nn(C)c2N2CCOCC2)c1,27.4
7,COCC(=O)N1CCC(C(=O)c2cc(C)cnc2N)CC1,58.1
8,COc1c(C2CCCN2C(=O)c2scnc2C)c(C)nn1C (configuration not stated),25.1
9,Cc1nn(C)c2cnn(CCCNS(=O)(=O)Cc3ccccc3)c12,41.6
10,CC(C)c1nnc2n1CCN(C(=O)Cc1csc(C(C)(C)C)n1)C2,1.35
11,CC(C)c1noc(C2CCCN2S(=O)(=O)N2CCCCCC2)n1 (configuration not stated),-31.7
12,CC1(c2ccc(Br)cc2)CC(=O)N(CCC(N)=O)C1=O (configuration not stated),-48.3
13,Cc1nc(-c2c(-c3ccccc3)ncn2CCCN2CCOCC2)c[nH]1,27.6
14,Cc1cnn(C2CN(C(C)c3nc(-c4ccccc4)no3)C2)c1 (configuration not stated),84
15,O=C(NCCO)Nc1c(F)cc(F)cc1-c1ccccc1,33
16,O=C(O)c1ccccc1-c1ccc(CN2CCC(CO)C2)cc1 (configuration not stated),-12.3
17,CCc1ccc(CC)c(NCc2cnc(N3CCOCC3)nc2)c1,-36.4
18,CC(CNC(=O)c1cnccn1)Oc1ccc(F)cc1 (configuration not stated),69.9
19,COC(=O)C(CO)NC(=O)c1cn(Cc2ccccc2F)nn1 (configuration not stated),-4.4
20,CCOC(=O)CC(C)NC(=O)c1cn(Cc2ccccc2F)nn1 (configuration not stated),-44.2
21,CC(=O)N1CCOC(c2nc(N(C)C)ncc2-c2cccc(F)c2)C1 (configuration not stated),9.93
22,COc1ccc(CN2CCC3(CC(C(=O)NCC(C)C)=NO3)C2)cc1 (configuration not stated),78.2
23,CCN1CC2(CC1=O)CN(C(C)=O)CCN(S(C)(=O)=O)C2 (configuration not stated),26
24,CCc1cc(C(F)(F)F)n2nc(C3CCCN3C3CCSCC3)cc2n1 (configuration not stated),18.95
25,Cc1cccc(C(=O)N2CCN(CCOC(C)C)CC2)n1,-49.3
26,CNC(=O)[C@@H]1C[C@@H](NC(=O)Cc2cccs2)CN1C1CCOCC1,23.5

row,Compound,INHIBITION [%]
1,COCC(=O)NCc1cc(=O)n2c(n1)CN(CC1CCOC1)CCC2 (configuration not stated),37.5
2,O=C(CCc1cc(Cl)no1)N1CCC(c2cc3ncccc3cn2)CC1,23.2
3,Cc1ccc(CN2CCCC23Cc2ccccc2CNC3=O)cc1 (configuration not stated),52.4
4,Cc1ccc(CN2CCN(C3CCC3)CC2CCO)o1 (configuration not stated),46.6
5,Cn1nc(CN2CCCC2)c2c1CN(C(=O)c1cccnc1)CC2,-31.3
6,O=C(c1csnn1)N1CCc2[nH]nc(COc3cccc(Cl)c3)c2C1,73
7,CCCN1CCN(C(=O)c2cnn(-c3ccccc3F)c2)CC1,-39.9
8,NC(=O)c1c[nH]nc1NC(=O)c1ccc(Cl)cc1,-6.3
9,c1cncc(OC[C@@H]2CCC[C@@]23CN(Cc2nccs2)CCO3)c1,66
10,CCc1nnsc1C(=O)N1CCCC1c1c(C)nn(C)c1OC (configuration not stated),-25.8
11,Cc1cccc2c1NC1(CCOCC1)NC2=O,48
12,CCOC(C)c1noc(CN2CCN(Cc3cccnc3)CC2)n1 (configuration not stated),34.4
13,Cn1cc(C2CCCN2C(=O)Cc2coc(-c3ccccc3)n2)cn1 (configuration not stated),13.9
14,O=C([C@@H]1COC[C@H]2CN(C3CCCC3)C[C@H]21)N1CCCCO1,40.5
15,c1cc(CO[C@@H]2CC[C@H]3[C@H]2OCCN3CC2CCOCC2)ccn1,68.8
16,O=C(O)c1nnn(-c2cccc(C(F)(F)F)c2)c1-c1ccncc1,65.6
17,CCC(C)N(C)CCNC(=O)c1ccccc1OCCOC (configuration not stated),8.64
18,CC1=C(c2ccc(F)cc2)S(=O)(=O)N=C1N1CCc2ccccc21,0.29
19,CC(NC(=O)c1ccc(CS(C)(=O)=O)o1)c1ccc(F)c(F)c1 (configuration not stated),12.3
20,CN(C)c1nccc(C2CCN(C3CCCCC3O)CC2)n1 (configuration not stated),27.6
21,CCCC(NC(=O)c1cc(C)ccc1C)c1nnn[nH]1 (configuration not stated),16.6
22,CNC(=O)[C@@H](C1CCCCC1)N1CCC[C@H]1C(=O)NCCN1CCCC1,0.112
23,O=C(Cc1ccc2c(c1)CCCC2)NCCc1ccccn1,70.7
24,CCCc1nnc(NC(=O)NC(C)Cn2cccn2)s1 (configuration not stated),-45.6
25,CCS(=O)(=O)N1CC[C@@H]2[C@H](CC1)N(Cc1cccnc1)CCS2(=O)=O,5.56
26,Cc1cc(-c2cnc(N3CCNC(=O)C3)nc2-c2cccnc2C)on1,39.2

row,Compound,INHIBITION [%]
1,Cc1cc(N2CCC(Cc3cccnc3)C2)ncn1 (configuration not stated),-2.09
2,CC(C)C(NC(=O)Cc1ccccc1)C(=O)NCc1ccc(O)nc1 (configuration not stated),0.991
3,CS(=O)(=O)NC[C@]12COC[C@H]1CN(C(=O)C1CC=CC1)C2,23.1
4,Cc1ccc(NC2CCN(C(=O)CCCc3cccs3)CC2)nn1,-3.7
5,CN(C)CCOCC1CN(CC2CCOCC2)Cc2nnn(C)c21 (configuration not stated),13
6,CCN1CCCc2cc(-c3cncn3C(C)CN3CCOCC3)ccc21 (configuration not stated),27.6
7,COCC(=O)NCc1cc2n(n1)CCCN(Cc1ccccc1SC)C2,-46.2
8,COc1cc(-c2nc(N)n[nH]2)cc(OC)c1OC,20.4
9,O=S(=O)(c1cccs1)N1CC[C@H](O)[C@@H]1Cc1ccncc1,28.4
10,O=C1CC[C@H]2CN(C3CCOCC3)CC[C@H]2N1CCC1=CCCCC1,58.5
11,O=C(CCc1ccccn1)NC1CCCN(C2Cc3ccccc3C2)C1 (configuration not stated),51.1
12,Cc1nc(CN2Cc3nccn3CC(CN3CCOCC3)C2)cs1 (configuration not stated),-40.1
13,Cc1cc2nc(CN(C)c3ccccc3)cc(=O)n2o1,12.9
14,CC(C)CN(CC(O)c1ccccc1)C(=O)Nc1nccs1 (configuration not stated),-10.9
15,Cc1noc(C2CCCN(C(=O)c3cc(Cl)c(Cl)n3C)C2)n1 (configuration not stated),51.4
16,CN(C(=O)Cc1ccc(F)cc1)C1CCN(c2ccccn2)CC1,-1.14
17,Cn1cc(CCNCc2cc(Cl)c3c(c2)OCCO3)cn1,-9.4
18,Fc1cnc(N2CCC3(COCc4cnc(NCC5CC5)nc43)C2)nc1 (configuration not stated),-53.2
19,Cc1nccn1C1CCCN(C(=O)c2ccnc(-n3ccnc3)c2)C1 (configuration not stated),18.2
20,Cc1cc(C(=O)N2CCC3(CC2)C(=O)N(C)CCN3CC2CC2)c(C)o1,4.98
21,O=C(C1CCS(=O)(=O)C1)N1CCN(c2cnccn2)CC1 (configuration not stated),16.7
22,CN(C)Cc1nnn2c1CN(Cc1cccnc1)CCC2,-21.1
23,CN(CCc1ccccn1)C(=O)Nc1cccnc1N1CCCC1,44.7
24,Cc1ccc(CN2CCc3onc(C(=O)NC(C)C)c3C2)o1,45.4
